Test results published in publication PMC4336329 (PLoS ONE, 2015).
About 14,000 (4.5%) of roughly 310,000 compounds showed an effect of 50% or more. The effect is printed as a negative number. Only a selection was taken, and strong results are over-represented in it overall.

Molecular target: human ether-à-go-go-related gene (hERG) potassium channel (human, UniProt Q12809)
Experiment: primary screen, population patch clamp on CHO cells stably expressing hERG; higher = less effect of the substance
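Also: peak tail current of the secondary pulse compared with the same well before compound.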

Chain of human ether-à-go-go-related gene (hERG) potassium channel (Q12809 whole entry, looked up): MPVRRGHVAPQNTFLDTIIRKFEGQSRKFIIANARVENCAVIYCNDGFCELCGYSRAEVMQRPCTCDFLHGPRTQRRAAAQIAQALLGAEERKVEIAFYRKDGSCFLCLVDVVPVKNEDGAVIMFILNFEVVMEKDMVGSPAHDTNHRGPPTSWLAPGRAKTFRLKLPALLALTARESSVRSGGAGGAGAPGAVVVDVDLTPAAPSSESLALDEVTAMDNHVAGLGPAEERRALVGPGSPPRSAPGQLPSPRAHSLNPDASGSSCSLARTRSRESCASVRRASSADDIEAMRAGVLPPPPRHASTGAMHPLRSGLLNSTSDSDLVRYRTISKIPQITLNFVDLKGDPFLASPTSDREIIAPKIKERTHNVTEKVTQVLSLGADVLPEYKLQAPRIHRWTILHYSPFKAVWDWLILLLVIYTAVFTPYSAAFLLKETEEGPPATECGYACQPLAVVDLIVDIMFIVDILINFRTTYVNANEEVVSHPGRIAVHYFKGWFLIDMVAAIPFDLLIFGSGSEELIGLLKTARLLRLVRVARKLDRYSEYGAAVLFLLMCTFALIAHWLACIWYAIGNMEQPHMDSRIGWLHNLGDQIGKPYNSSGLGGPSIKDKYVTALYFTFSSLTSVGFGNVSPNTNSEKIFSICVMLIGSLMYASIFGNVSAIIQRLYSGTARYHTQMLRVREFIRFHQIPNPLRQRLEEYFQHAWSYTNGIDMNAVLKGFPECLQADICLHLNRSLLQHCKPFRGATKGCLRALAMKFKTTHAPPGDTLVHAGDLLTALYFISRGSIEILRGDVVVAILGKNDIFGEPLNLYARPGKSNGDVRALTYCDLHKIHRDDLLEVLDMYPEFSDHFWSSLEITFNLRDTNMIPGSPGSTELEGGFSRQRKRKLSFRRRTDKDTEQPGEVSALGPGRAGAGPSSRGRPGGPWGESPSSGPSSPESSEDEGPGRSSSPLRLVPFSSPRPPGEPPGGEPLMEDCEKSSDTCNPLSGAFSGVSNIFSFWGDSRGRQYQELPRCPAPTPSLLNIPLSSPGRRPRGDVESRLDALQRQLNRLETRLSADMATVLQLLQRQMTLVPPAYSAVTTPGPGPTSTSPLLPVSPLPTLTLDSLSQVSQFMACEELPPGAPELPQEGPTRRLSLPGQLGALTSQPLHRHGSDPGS

| SMILES | hERG current change (%, negative = inhibition) at 10uM [%] |
| --- | --- |
| CCOC(=O)Cn1ccc(NC(=O)COc2ccc(F)cc2F)n1 | -2.52 |
| COc1ccc2[nH]c(C)c(CCNCc3cccnc3)c2c1.O=C(O)C(=O)O | -3.77 |
| Cc1ccnc(NC(=O)Cc2ccc([N+](=O)[O-])cc2)c1 | -12.4 |
| CCN(CC)CCN(Cc1cc2cc3c(cc2[nH]c1=O)OCCO3)C(=O)NC1CCCCC1 | -28.7 |
| NC1=NC(=O)/C(=C\c2ccco2)S1 | 19.2 |
| O=C(N/N=C/c1ccncc1)C1CC1(c1ccccc1)c1ccccc1 (centres unmarked) | -24.9 |
| CC(=O)N1N=C(c2ccc(Cl)cc2)CC1c1ccco1 (centres unmarked) | 7.11 |
| COc1ccc2[nH]cc(CCNS(=O)(=O)c3ccccc3)c2c1 | 11.7 |
| C[C@]12C(=O)N(c3ccc(Cl)cc3)C(=O)N1[C@@H]1c3ccccc3OC[C@@H]1[C@H]2c1ccccc1 | 8.19 |
| CCN1CCN(C(=O)C2CCCN(c3ncnc4c3nc3n4CCCCC3)C2)CC1 (centres unmarked) | 11.6 |
| O=C(NCC1CCCN(C(=O)c2cccnc2)C1)c1ccc(-c2ccccc2)cc1 (centres unmarked) | -26.8 |
| CC(C)(C)c1cc(C(=O)NCCCn2ccnc2)cc(C(C)(C)C)c1.Cl | 13.1 |
| Cc1ccc2c(Cl)c(C(=O)NCC3CCCO3)sc2c1 (centres unmarked) | -12.8 |
| O=[N+]([O-])c1ccc(O)c(-c2nn[nH]n2)c1 | 1.52 |
| CCOC(=O)c1sc2ncn(C(CC)C(=O)OC)c(=O)c2c1C (centres unmarked) | 9.35 |
| Cc1ccc(-n2cc(CNCC3CC(=O)N(C4CC4)C3)c(-c3cccc(C)c3)n2)cc1 (centres unmarked) | -71.9 |
| CN(NS(=O)(=O)c1ccc(Br)cc1)c1nc(C(F)(F)F)nc2ccccc12 | 12.2 |
| NC(=O)c1ccc(CN2CCC(Cc3ccccc3)CC2)cc1 | -57.1 |
| O=C(Nc1c(-c2ccccc2)nc2ncccn12)c1cc2ccccc2oc1=O | -12.2 |
| O=C(NC1CCCCC1)C(c1ccc2ncccc2c1)N(Cc1ccc2c(c1)OCO2)C(=O)c1cccs1 (centres unmarked) | -37.1 |
| CC(=O)c1ccc(S(=O)(=O)NCCc2cn3ccc(C)cc3n2)cc1 | -29.9 |
| CCOC(=O)c1oc2cccc(O)c2c1C | -7.22 |

| SMILES | hERG current change (%, negative = inhibition) at 10uM [%] |
| --- | --- |
| O=C(Cc1ccc([N+](=O)[O-])cc1)N1CCN(Cc2ccc3c(c2)OCO3)CC1 | -45.5 |
| NC(=O)c1nc(C(=O)N2CCN(c3ccccc3)CC2)c2ccccc2n1 | 2.14 |
| CCOC(=O)c1cc2c(=O)n3ccccc3nc2n(CCOC)c1=NC(=O)C(C)(C)C | -4.45 |
| O=C(NCCc1ccc(F)cc1)C(=O)NCC1CCCN1S(=O)(=O)c1cccs1 (centres unmarked) | -57.6 |
| COc1ccc(OC)c(NC(=O)C23CC4CC(C2)CC(n2cnc(Br)n2)(C4)C3)c1 | -41.2 |
| Nc1ccc2nc(-c3ccccc3)[nH]c2c1 | 6.5 |
| CCCCOc1ccc(/C=N/Nc2cc(N3CCOCC3)nc(C)n2)cc1 | -30.5 |
| O=C(c1cc(-c2cccnc2)nc2ccccc12)N1CCN(S(=O)(=O)c2cccs2)CC1 | -64.3 |
| CCOc1ccc(NC(=O)CN2CCN(CC(=O)Nc3ccc(Cl)c(C(F)(F)F)c3)CC2)cc1 | -57 |
| Cc1ccc(C(=O)CCC(=O)Nc2cccc(C)c2)cc1 | 15.3 |
| CCC(C)n1c(-c2cccs2)nc2nc3ccccc3nc21 (centres unmarked) | -4.95 |
| CC12CCC3c4ccc(O)cc4CCC3C1CC(O)C2O (centres unmarked) | 19.5 |
| O=C(CSc1nnc(-c2cccs2)n1C1CC1)NCC1CCCO1 (centres unmarked) | -0.536 |
| Cc1cc(N2CCOCC2)n2nc(-c3cccc(F)c3)cc2n1 | 0.119 |
| COc1ccc(CN(C(=O)CN2C(=O)NC3(CCC(C)CC3)C2=O)C(C)Cc2cccs2)cc1 (centres unmarked) | -68.7 |
| CNC(=S)Nc1cc(S(=O)(=O)Nc2cc(Cl)ccc2Cl)ccc1N1CCCC1 | -12.4 |
| COC(=O)c1cccc(NC(=O)CSc2nnc(COc3ccc(C#N)cc3)n2-c2ccccc2)c1 | -73.5 |
| Cc1ccccc1NC(=S)N(CCCN1CCCCC1)Cc1ccco1 | -45.4 |
| COc1ccc(/C=C2\SC(=S)N(CCCC(=O)NC3CCCC3)C2=O)cc1OC | -12.2 |
| COc1ccc(/C=C(\NC(=O)c2ccc(OC)c(OC)c2)C(=O)N2CCN(C)CC2)cc1 | -19.4 |
| CCN(CC)C1=NC=CC(c2ccccc2)=CC1C (centres unmarked) | -55.1 |
| CCOC(=O)/C(=C/C=C1\Sc2ccccc2N1CC)C(C)=O | 4.94 |

| SMILES | hERG current change (%, negative = inhibition) at 10uM [%] |
| --- | --- |
| Cc1ccc(-c2noc(C3CCCCC3)n2)cc1 | 16.1 |
| Cc1c(C(=O)NCc2ccco2)cccc1[N+](=O)[O-] | -6.07 |
| CN(C)S(=O)(=O)N1CCC(C(=O)O)(c2ccccc2)CC1 | 18.7 |
| O=C(N/N=C/c1ccccn1)c1cc(Br)ccc1O | -54.9 |
| O=C(/C=C/c1ccccc1)N1CCOCC1 | 13.9 |
| CCN1CCN(S(=O)(=O)c2ccc(Cl)c(C(=O)N(C)Cc3cccc(OC)c3)c2)CC1 | -11.2 |
| O=C(c1ccco1)N1CCN(C(=O)c2cc3c(=O)oc4ccccc4c3s2)CC1 | -62.9 |
| Cc1ccc([N+](=O)[O-])cc1Nc1nc(N2CCOCC2)nc(N2CCOCC2)n1 | -13.5 |
| CCN(c1ccccc1)S(=O)(=O)c1ccc(C(=O)Nc2ccncc2)cc1 | -68.7 |
| CCC(C)CCN1C(N(C)C)=NC[C@@H]1C (some centres unmarked) | 15.3 |
| Cc1ccc(S(=O)(=O)c2nc(-c3cccs3)oc2NCCCN(C)C)cc1 | -67.8 |
| Cc1ccc(S(=O)(=O)N2CCOC23CCN(C(=O)c2cc(Cl)ccc2Cl)CC3)cc1 | -47.6 |
| O=C(CNC(=O)OCc1ccccc1)NC1CCCCCCC1 | -2.67 |
| C/C=C(\C)C(=O)OC1c2c(ccc3ccc(=O)oc23)OC(C)(C)C1OC(C)=O (centres unmarked) | -72.5 |
| Cc1c(C)c2ccc(OS(C)(=O)=O)cc2oc1=O | -58.4 |
| CC(OC(=O)CCCC(=O)Nc1ccc(F)cc1)C(=O)c1ccccc1 (centres unmarked) | -5.79 |
| Cc1ccccc1NC(=O)Cc1nc(COC(=O)c2cccc(O)c2)cs1 | -17.7 |
| Cc1ccc(NC(=O)C(OC(=O)c2ccc(NC(N)=O)cc2)c2ccccc2)cc1Cl (centres unmarked) | -3.17 |
| Cc1cccnc1NC(=O)CNC(=O)c1cccs1 | -8.89 |
| Cc1ccc(C(=O)OCC(=O)NNC(=O)COc2ccc(Cl)cc2)c(O)c1 | -2.08 |
| COc1ccc(C(CC(=O)Nc2ccc(F)cc2)c2ccccc2)cc1 (centres unmarked) | 9.13 |
| COc1ccc(NC(=O)c2ccco2)c(OC)c1 | 16.9 |

| SMILES | hERG current change (%, negative = inhibition) at 10uM [%] |
| --- | --- |
| COc1ccc(-c2cc3ccccc3n2CC(O)CN2CCN(CCO)CC2)cc1 (centres unmarked) | -29.9 |
| CN(C)Cc1c(O)ccc2occ(C(O)c3ccccc3)c12 (centres unmarked) | -2.08 |
| Cc1cccc(NC(=O)CN2CCN(C(=O)COc3cccc(Br)c3)CC2)c1C | -70.4 |
| CCOc1ccc(S(=O)(=O)NC2CC2)cc1 | 4.15 |
| Cn1nc(C(=O)NC2CCCCC2)c2c1-c1ccccc1SC2 | -3.08 |
| COc1ccc(Cn2c(=O)[nH]c3cc(C(=O)NC4CCN(Cc5ccccc5)CC4)ccc32)cc1 | -3.88 |
| CC1CCN(S(=O)(=O)c2ccc(Oc3ccc([N+](=O)[O-])cc3)cc2)CC1 | -21.7 |
| OCCC1CN(C2CCN(c3ccccc3)CC2)CCN1Cc1ccc(F)c(F)c1 (centres unmarked) | -71.2 |
| O=C(CN1CCCCC1)Nc1ccccc1NC(=O)CN1CCCCC1 | 3.83 |
| CCCCC(c1nnnn1C1CCCC1)N1CCN(C(=O)c2ccco2)CC1.Cl (centres unmarked) | -47 |
| CCOC(=O)c1c(C)[nH]c(C)c1S(=O)(=O)N1CCOCC1 | 13.8 |
| CCOC(=O)N1CCN(C(=O)COc2cccc3c2CCN(Cc2ccccc2C)C3=O)CC1 | -40.7 |
| O=[N+]([O-])c1ccc(Sc2ccc(F)cc2)nc1 | 11.2 |
| O=C(OCC(=O)c1ccc([N+](=O)[O-])cc1)/C(=C\c1ccc(Cl)cc1)NC(=O)c1ccccc1 | -64.4 |
| Cc1ccc(S(=O)(=O)Nc2ccc3c(c2)nc(CCN2CCCC2)n3C)cc1 | -42.5 |
| Cc1ccc(-c2c[n+](CC(=O)c3ccc(Br)cc3)c3n2CCCCC3)cc1.[Br-] | -61.4 |
| O=S(=O)(c1ccccc1)N1CCN=C1SCc1cccnc1 | -12.1 |
| COc1ccc(NS(=O)(=O)c2cccc(NC(=O)NC3CCCCC3)c2)cc1 | -4.21 |
| CCSC1=N/C(=C\C=C2/Oc3ccccc3N2CC)C(=O)S1 | -3.2 |
| COc1ccc(OC)c(CN2CCCCCC2)c1.O=C(O)C(=O)O | 15.7 |
